Reference: PubChem BioAssay (NCI)
The panel holds about 79,000 compounds, 15% with a hit somewhere; the sample as a whole holds those more often. Active and inactive are the calls of the source. No stated cut-off is given here; in the data, active means growth inhibition above about 70%; inactive means the rest.

Assay: NCI Yeast Anticancer Drug Screen. Data for the cln2 rad14 strain (AID 165);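 further: 0% = growth equal to vehicle treated cultures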
Conditions: S. cerevisiae cln2 rad14 strain, at 50.0 µM (retest, dose inferred, filed as 5.0), stronger effect = higher value
Summary of the method: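 Relative to vehicle controls, growth inhibition of compound-treated cln2 rad14 yeast was recorded.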
In the case of `CCCCCC(C1SC(=S)NC1=O)C1SC(=S)NC1=O` (stereo not given), the growth inhibition was -1% (inactive). In the case of `CC(C)C1=CC2=CC(=O)C3C(C)(C)CCCC3(C)C2=C(O)C1=O` (stereo not given), the growth inhibition was 86% (active). With `CCOC(=O)C[n+]1c(C)sc2ccccc21` the growth inhibition was 18% (inactive). In the case of `OCc1c(-c2cccc3ccccc23)sc(-c2cccc3ccccc23)c1CO`, the growth inhibition was 81% (active). For `CC1=C(C#N)C(=O)OC1(C)C(CC(=O)c1ccccc1)c1ccccc1` (stereo not given), the growth inhibition was 4% (inactive). With `O=c1oc2c3ccc4ccccc4c3n(CCCN3CCCCC3)c2c2ccccc12` the growth inhibition was 27% (inactive). For `Cc1cc(NC(=S)SCc2ccc(F)cc2)ccc1Br`, the growth inhibition was 99% (active). For `Cc1ccc(C2C(O)=C(c3ccccc3)Sc3ccc(C)cc32)cc1` (stereo not given), the growth inhibition was 51% (inactive). With `COC(=O)/C=C1/OC(c2ccccc2)=CC1=O` the growth inhibition was -2% (inactive). For `COc1ccccc1NC(=O)CC(=O)N1N=C(c2ccccc2)C(N=Nc2ccc(Cl)cc2)C1=O` (stereo not given), the growth inhibition was 12% (inactive). With `CC(=O)NC1=C(Nc2ccc(-c3ccc(NC4=C(NC(C)=O)C(=O)c5ccccc5C4=O)cc3)cc2)C(=O)c2ccccc2C1=O` the growth inhibition was 98% (active). For `CCCCCCC(O)CCOC(C)=O` (stereo not given), the growth inhibition was -11% (inactive). With `CCn1nc(-c2ccccc2)c2c1N(C)c1ccccc1-n1c(-c3ccccc3)nnc1-2` the growth inhibition was 98% (active). With `CC1(CCC(=O)O)c2ccc3ccccc3c2Oc2c1ccc1ccccc21` the growth inhibition was 95% (active). In the case of `CCN1/C(=C\c2cc(C)nc(-c3ccccc3)[n+]2C)C=Cc2ccccc21`, the growth inhibition was 98% (active). For `Cc1ccccc1N1C(=O)c2ccccc2C1=O`, the growth inhibition was 9% (inactive). With `O=C(Oc1ccccc1)C1CCCCC1C(=O)Oc1ccccc1` (stereo not given) the growth inhibition was 33% (inactive). In the case of `Cc1cccc2c1C1c3c(C)cccc3C(O)CC1CC2O` (stereo not given), the growth inhibition was -1% (inactive). With `CC(C)c1cc2c(cc1O)C(O)C1(O)CCCC(C)(C)[C@H]1CC2` (stereo not given in full) the growth inhibition was 99% (active). With `C/C=C/c1ccc(OCC(=O)O)c(OC)c1` the growth inhibition was -11% (inactive). For `Nc1ccc(S(=O)(=O)NCc2nccs2)cc1`, the growth inhibition was 60% (inactive). For `N#CC(NNC(=O)c1ccccc1O)c1c(O)ccc2ccccc12` (stereo not given), the growth inhibition was 62% (inactive). For `Oc1ccc(Cl)cc1Cc1cc(Cl)cc(Cc2cc(Cl)ccc2O)c1O`, the growth inhibition was 95% (active). For `O=C1CN(CCN2CCOCC2)CC(=O)N2Cc3ccccc3CN12`, the growth inhibition was 46% (inactive). With `CC1CCC(SC2CC(=O)CCC2=O)CC1` (stereo not given) the growth inhibition was 99% (active). In the case of `Clc1ccc(OCC2CO2)c(Cl)c1` (stereo not given), the growth inhibition was 40% (inactive). With `CN=C(N)N/N=C(\C)c1ccc2c(ccc3ccccc32)c1` the growth inhibition was 98% (active). In the case of `Cc1cc(O)c(/C=N/c2nc(-c3cccc([N+](=O)[O-])c3)cs2)c(=O)o1`, the growth inhibition was 99% (active). For `COc1cccc2c1OC(c1ccc(Cl)cc1)C([N+](=O)[O-])=C2` (stereo not given), the growth inhibition was 95% (active). For `COc1ccc(C(=O)C2C(=O)C(=O)OC2C2OC(=O)C(=O)C2C(=O)c2ccc(OC)cc2)cc1` (stereo not given), the growth inhibition was 1% (inactive). In the case of `CCCCCCCCCCCCCCCCOc1ccc(S(=O)(=O)N/N=c2/sc3ccc(S(=O)(=O)O)cc3n2C)cc1C(=O)O`, the growth inhibition was 62% (inactive). With `O=C(Nc1ccc(F)cc1)N1CCCCC1` the growth inhibition was 31% (inactive). With `C[CH2][Sn]([CH2]C)([O]C(=O)c1cc(OC)c(OC)c(OC)c1)[O][Sn]([CH2]C)([CH2]C)[O]C(=O)c1cc(OC)c(OC)c(OC)c1` the growth inhibition was 61% (inactive). In the case of `C/C(O)=C(/C=N/C(=S)Nc1ccc(S(N)(=O)=O)cc1)C(=O)Nc1ccccc1C`, the growth inhibition was 6% (inactive). With `CC(C)CC(N)C(=O)NNc1ccccc1` (stereo not given) the growth inhibition was 83% (active). In the case of `CCC(C(c1ccc(Cl)cc1)c1ccc(Cl)c(Cl)c1)[N+](=O)[O-]` (stereo not given), the growth inhibition was 30% (inactive). For `O=C(O)c1nc2cc(C(F)(F)F)ccc2nc1Nc1ccc(F)cc1`, the growth inhibition was 57% (inactive). For `Nc1nc(-c2ccccn2)cc2cc(Cl)ccc12`, the growth inhibition was 98% (active). With `CC1(c2ccccc2)NC(=O)N(CC(=O)N(c2ccccc2)c2ccccc2)C1=O` (stereo not given) the growth inhibition was 55% (inactive). For `O/N=C(/Cc1ccccc1)c1ccc2c(c1)OCO2`, the growth inhibition was 17% (inactive).

Same assay, conditions: S. cerevisiae cln2 rad14 strain, at 50.0 µM, stronger effect = higher value
With `CCCCCC(C1SC(=S)NC1=O)C1SC(=S)NC1=O` (stereo not given) the growth inhibition was 83% (active). With `CC(C)C1=CC2=CC(=O)C3C(C)(C)CCCC3(C)C2=C(O)C1=O` (stereo not given) the growth inhibition was 85.5% (active). For `CCOC(=O)C[n+]1c(C)sc2ccccc21`, the growth inhibition was 17.6% (inactive). In the case of `OCc1c(-c2cccc3ccccc23)sc(-c2cccc3ccccc23)c1CO`, the growth inhibition was 86.6% (active). For `CC1=C(C#N)C(=O)OC1(C)C(CC(=O)c1ccccc1)c1ccccc1` (stereo not given), the growth inhibition was 49.8% (inactive). For `O=c1oc2c3ccc4ccccc4c3n(CCCN3CCCCC3)c2c2ccccc12`, the growth inhibition was 76% (active). In the case of `Cc1cc(NC(=S)SCc2ccc(F)cc2)ccc1Br`, the growth inhibition was 90.7% (active). In the case of `Cc1ccc(C2C(O)=C(c3ccccc3)Sc3ccc(C)cc32)cc1` (stereo not given), the growth inhibition was 23.2% (inactive). In the case of `COC(=O)/C=C1/OC(c2ccccc2)=CC1=O`, the growth inhibition was 70.3% (active). In the case of `COc1ccccc1NC(=O)CC(=O)N1N=C(c2ccccc2)C(N=Nc2ccc(Cl)cc2)C1=O` (stereo not given), the growth inhibition was -41.2% (inactive). With `CC(=O)NC1=C(Nc2ccc(-c3ccc(NC4=C(NC(C)=O)C(=O)c5ccccc5C4=O)cc3)cc2)C(=O)c2ccccc2C1=O` the growth inhibition was 99.1% (active). For `CCCCCCC(O)CCOC(C)=O` (stereo not given), the growth inhibition was -14.8% (inactive). For `CCn1nc(-c2ccccc2)c2c1N(C)c1ccccc1-n1c(-c3ccccc3)nnc1-2`, the growth inhibition was 99% (active). With `CC1(CCC(=O)O)c2ccc3ccccc3c2Oc2c1ccc1ccccc21` the growth inhibition was 94.9% (active). With `CCN1/C(=C\c2cc(C)nc(-c3ccccc3)[n+]2C)C=Cc2ccccc21` the growth inhibition was 98.8% (active). With `Cc1ccccc1N1C(=O)c2ccccc2C1=O` the growth inhibition was 83.3% (active). In the case of `O=C(Oc1ccccc1)C1CCCCC1C(=O)Oc1ccccc1` (stereo not given), the growth inhibition was -2.35% (inactive). For `Cc1cccc2c1C1c3c(C)cccc3C(O)CC1CC2O` (stereo not given), the growth inhibition was 30.1% (inactive). For `CC(C)c1cc2c(cc1O)C(O)C1(O)CCCC(C)(C)[C@H]1CC2` (stereo not given in full), the growth inhibition was 91.6% (active). With `C/C=C/c1ccc(OCC(=O)O)c(OC)c1` the growth inhibition was 98.2% (active). For `Nc1ccc(S(=O)(=O)NCc2nccs2)cc1`, the growth inhibition was 47.4% (inactive). In the case of `N#CC(NNC(=O)c1ccccc1O)c1c(O)ccc2ccccc12` (stereo not given), the growth inhibition was 41.4% (inactive). In the case of `Oc1ccc(Cl)cc1Cc1cc(Cl)cc(Cc2cc(Cl)ccc2O)c1O`, the growth inhibition was 96.5% (active). In the case of `O=C1CN(CCN2CCOCC2)CC(=O)N2Cc3ccccc3CN12`, the growth inhibition was 62.6% (inactive). With `CC1CCC(SC2CC(=O)CCC2=O)CC1` (stereo not given) the growth inhibition was 98.2% (active). With `Clc1ccc(OCC2CO2)c(Cl)c1` (stereo not given) the growth inhibition was 86.5% (active). In the case of `CN=C(N)N/N=C(\C)c1ccc2c(ccc3ccccc32)c1`, the growth inhibition was 91.3% (active). In the case of `Cc1cc(O)c(/C=N/c2nc(-c3cccc([N+](=O)[O-])c3)cs2)c(=O)o1`, the growth inhibition was 31% (inactive). In the case of `COc1cccc2c1OC(c1ccc(Cl)cc1)C([N+](=O)[O-])=C2` (stereo not given), the growth inhibition was 81.8% (active). In the case of `COc1ccc(C(=O)C2C(=O)C(=O)OC2C2OC(=O)C(=O)C2C(=O)c2ccc(OC)cc2)cc1` (stereo not given), the growth inhibition was -15.3% (inactive). With `CCCCCCCCCCCCCCCCOc1ccc(S(=O)(=O)N/N=c2/sc3ccc(S(=O)(=O)O)cc3n2C)cc1C(=O)O` the growth inhibition was 40.2% (inactive). For `O=C(Nc1ccc(F)cc1)N1CCCCC1`, the growth inhibition was 9.25% (inactive). With `C[CH2][Sn]([CH2]C)([O]C(=O)c1cc(OC)c(OC)c(OC)c1)[O][Sn]([CH2]C)([CH2]C)[O]C(=O)c1cc(OC)c(OC)c(OC)c1` the growth inhibition was 21.9% (inactive). For `C/C(O)=C(/C=N/C(=S)Nc1ccc(S(N)(=O)=O)cc1)C(=O)Nc1ccccc1C`, the growth inhibition was 81.3% (active). With `CC(C)CC(N)C(=O)NNc1ccccc1` (stereo not given) the growth inhibition was 94.2% (active). With `CCC(C(c1ccc(Cl)cc1)c1ccc(Cl)c(Cl)c1)[N+](=O)[O-]` (stereo not given) the growth inhibition was 34% (inactive). For `O=C(O)c1nc2cc(C(F)(F)F)ccc2nc1Nc1ccc(F)cc1`, the growth inhibition was 79.7% (active). For `Nc1nc(-c2ccccn2)cc2cc(Cl)ccc12`, the growth inhibition was -1.4% (inactive). For `CC1(c2ccccc2)NC(=O)N(CC(=O)N(c2ccccc2)c2ccccc2)C1=O` (stereo not given), the growth inhibition was 40.5% (inactive). In the case of `O/N=C(/Cc1ccccc1)c1ccc2c(c1)OCO2`, the growth inhibition was 8.6% (inactive).
